Several values for one entry are separate records, joined by “and”; a condition that tells them apart may be missing. Equal values may be shown once. Inconclusive results are not listed. Activity calls are given as the source filed them. The call rests on the fitted dose curve; in most records, active means well fitted cell-killing curve with a large enough effect; inconclusive means small, poorly fitted or top-dose-only effect; inactive means flat fitted curve, though single readings scatter.
On the % scale 0 is the no-effect control and ±100 the full control effect; potency means the concentration at half of the fitted maximal effect.

The nature of the assay: Cellular viability qHTS for adrenocortical cancer (ACC) cell line SW-13 (AID 1963989). Further: nearly all actives have a fitted effect of over 65% in size.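 On activity (max response): cells grown in serum-free medium with ITS supplement.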 To be noted: SW-13 ACC cells viability, CellTiter-Glo, 48 h; activity (max response): hits give low values. In short, it runs like this: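 Compound titrations (up to 46 uM final, in DMSO) were applied to SW-13 cells for 48 h at 37C/5% CO2. Reading used CellTiter-Glo after 20 min at room temperature; fitted curves yielded IC50 and efficacy.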
Take `CC(=O)OCC(CCn1cnc2cnc(N)nc21)COC(C)=O`: the activity (max response) is 5.15% (inactive) and -10.4% (inactive).

Regarding `Cc1cc(C(C)Nc2ccccc2)c2nc(N3CCOCC3)cc(=O)n2c1` (configuration not stated), the activity (max response) was -14.6% (inactive).

As to `O=C1CCC[C@@H]2[C@H]3CCC[N+]4([O-])CCC[C@@H](CN12)[C@@H]34` (some centres not stated), the activity (max response) was -8.5% (inactive).

As for `CN(CCOc1ccc(NS(C)(=O)=O)cc1)CCc1ccc(NS(C)(=O)=O)cc1`, the activity (max response) was 0.645% (inactive) and 1.15% (inactive).

Turning to `CC[C@@H]([C@H](C)O)n1ncn(-c2ccc(N3CCN(c4ccc(OCC5CO[C@@](Cn6cncn6)(c6ccc(F)cc6F)C5)cc4)CC3)cc2)c1=O` (some centres not stated), the activity (max response) was -5.54% (inactive).

In the case of `O=C(c1ccc(F)cc1)C1CCN(CCn2c(=O)[nH]c3ccccc3c2=O)CC1`, the activity (max response) was -13.7% (inactive).

Consider `COc1ccc(F)c(F)c1C(=O)c1cnc(NC2CCN(S(C)(=O)=O)CC2)nc1N`, for which the Potency is 3.55 µM (active).

For the molecule `CC1CNc2c(cccc2S(=O)(=O)N[C@@H](CCCN=C(N)N)C(=O)N2CC[C@@H](C)C[C@@H]2C(=O)O)C1` (some centres not stated), the activity (max response) is -14.2% (inactive).

As for `Cc1cnc(Nc2ccc(OCCN3CCCC3)cc2)nc1Nc1cccc(S(=O)(=O)NC(C)(C)C)c1`, the Potency was 12.6 µM (active).

`CCCCN(CCCC)CCC(O)c1cc2c(Cl)cc(Cl)cc2c2cc(C(F)(F)F)ccc12` (configuration not stated): the Potency is 5.8 µM (active).

For `CCn1c(-c2nonc2N)nc2cncc(CNC3CCNCC3)c21`, the activity (max response) was -7.16% (inactive).

For the molecule `NCCS(=O)(=O)O`, the activity (max response) was 6.15% (inactive) and -3.63% (inactive).

As for `C[C@@H](NCCCc1cccc(C(F)(F)F)c1)c1cccc2ccccc12`, the Potency was 20.6 µM (active) and 25.1 µM (active).

Regarding `COc1ccc2[nH]cc(CCNC(C)=O)c2c1`, the activity (max response) was -5.05% (inactive) and -7.41% (inactive).

As to `CCCOc1ccc(C(=O)OCCN(CC)CC)cc1N`, the activity (max response) is -2.3% (inactive) and -19.7% (inactive).

In the case of `NCCc1cnc[nH]1`, the activity (max response) is 7.56% (inactive) and -0.338% (inactive).

Take `CN1CC[C@@H](c2c(O)cc(O)c3c(=O)cc(-c4ccccc4Cl)oc23)[C@@H](O)C1`: the Potency is 2.24 µM (active).

With `Nc1ncnc2c1ncn2[C@@H]1O[C@H](CO)[C@@H](O)[C@@H]1O`, the activity (max response) was -11.9% (inactive).

Consider `Cc1c(-c2ccnn2C)cc(C(=O)NCc2ccc(S(C)(=O)=O)cn2)c(=O)n1-c1cccc(C(F)(F)F)c1`, for which the activity (max response) is 5.26% (inactive).

Take `COC(=O)Nc1cc(Nc2cc(NC3CC3)c3ncc(C#N)n3n2)c(Cl)c(N2CCN(C)CC2)c1`: the Potency is 2.82 µM (active).

For `O[C@@H](COc1cccc2ncccc12)CN1CCN(C2c3ccccc3[C@@H]3[C@H](c4ccccc42)C3(F)F)CC1` (some centres not stated), the Potency is 20.6 µM (active).

`CC1=CC(=O)c2ccccc2C1=O`: the activity (max response) is 13.5% (inactive).

Consider `CN(C)c1nc(N(C)C)nc(N(C)C)n1`, for which the activity (max response) was -1.75% (inactive) and -4.21% (inactive).

For the molecule `CC(NCCc1ccc(O)cc1)C(O)c1ccc(O)cc1` (configuration not stated), the activity (max response) is -9.55% (inactive).

For the molecule `CC(C)C[C@H](NC(=O)[C@@H](NC(=O)c1cccc(-c2ccccc2)n1)[C@@H](C)O)B(O)O`, the Potency was 0.285 µM (active).

For the molecule `COC(=O)N1CC2(CC2)C[C@H](C(=O)NO)[C@H]1C(=O)N1CCN(c2ccccc2)CC1`, the activity (max response) was -14.2% (inactive).

Take `CCN(CC)CCNC(=O)c1ccc2nc(-c3ccccc3)c(-c3ccc(CN4CCC(n5c(=O)[nH]c6ccccc65)CC4)cc3)nc2c1`: the Potency is 6.31 µM (active).

Source of the values: PubChem BioAssay (NCATS).
